# Assay results published in PubChem BioAssay (Tox21).
# A number with no mark means an inactive call. Records with an inconclusive call do not appear. Where a call stands in place of a potency, no number is given. Active and inactive are the calls of the source. The call rests on the fitted dose curve.
# Key:
# [1] = molecular target: Acetylcholinesterase (Homo sapiens) (UniProt P22303); test: Acetylcholinesterase (AChE) small molecule antagonists: colormetric cell-based qHTS assay (AID 1347395); further: nearly all actives have a fitted effect of over 30% in size; further: potency means the concentration at half of the fitted maximal effect
# In short: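 SH-SY5Y cells attached overnight, exposed to compound 30 min at 37 C, then given DTNB/acetylthiocholine; after 90 min at 37 C, colorimetric thiocholine read gives cellular AChE activity.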
# [2] = molecular target: Acetylcholinesterase (Homo sapiens) (UniProt P22303); test: Acetylcholinesterase (AChE) small molecule antagonists: enzyme-based qHTS assay (AID 1347397); conditions: Potency: AChE enzyme activity inhibition; outcome: AChE enzyme activity inhibition; further: nearly all actives have a fitted effect of over 55% in size; further: potency means the concentration at half of the fitted maximal effect
# In short: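 Recombinant human AChE (50 mU/mL) preincubated with compound 30 min at room temperature; acetylthiocholine plus DTNB then added, and thiocholine formation read colorimetrically after 10 min at room temperature. DMSO served as vehicle control.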
# [3] = molecular target: Acetylcholinesterase (Homo sapiens) (UniProt P22303); test: Acetylcholinesterase (AChE) small molecule antagonists: fluorescence cell-based qHTS assay (AID 1347398); conditions: Potency: AChE activity; outcome: AChE activity; further: nearly all actives have a fitted effect of over 50% in size; further: potency means the concentration at half of the fitted maximal effect
# In short: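 SH-SY5Y cells (2000/well), attached overnight, incubated with compound 30 min at 37 C. Acetylthiocholine plus Thiolite Green then added for 40 min at room temperature. Thiocholine fluorescence (Ex/Em 490/520 nm) reports cellular AChE activity.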
# [4] = molecular target: Acetylcholinesterase (Homo sapiens) (UniProt P22303); test: Acetylcholinesterase (AChE) small molecule antagonists: enzyme-based qHTS assay with human liver microsomes (AID 1347399); conditions: Potency: qHTS inhibition; outcome: qHTS inhibition; further: nearly all actives have a fitted effect of over 60% in size
# In short: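 Recombinant human AChE (50 mU/mL in the enzyme mix) and human liver microsomes (0.25 mg/mL final) were preincubated with compound and NADPH (0.25 mg/mL final) for 30 min at 37 C. Acetylthiocholine/DTNB was then added; thiocholine was read colorimetrically after 10 min at room temperature.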
# Chain of Acetylcholinesterase (Homo sapiens) (P22303 whole entry, looked up): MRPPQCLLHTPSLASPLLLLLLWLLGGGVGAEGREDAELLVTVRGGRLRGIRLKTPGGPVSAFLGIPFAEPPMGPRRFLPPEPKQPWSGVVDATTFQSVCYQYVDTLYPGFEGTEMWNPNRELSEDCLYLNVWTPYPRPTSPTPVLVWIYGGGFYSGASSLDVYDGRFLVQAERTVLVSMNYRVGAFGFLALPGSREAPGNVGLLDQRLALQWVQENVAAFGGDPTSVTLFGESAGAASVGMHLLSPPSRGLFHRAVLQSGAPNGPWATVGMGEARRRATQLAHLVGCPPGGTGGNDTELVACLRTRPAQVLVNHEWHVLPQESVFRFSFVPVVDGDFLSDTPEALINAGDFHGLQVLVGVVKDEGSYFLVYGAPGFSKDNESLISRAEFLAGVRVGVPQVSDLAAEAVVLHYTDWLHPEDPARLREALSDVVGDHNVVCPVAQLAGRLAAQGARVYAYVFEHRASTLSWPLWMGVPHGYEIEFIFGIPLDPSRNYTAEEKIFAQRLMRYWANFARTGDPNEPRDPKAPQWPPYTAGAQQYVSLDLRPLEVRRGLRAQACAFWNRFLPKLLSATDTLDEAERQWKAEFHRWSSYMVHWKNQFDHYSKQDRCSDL
Structure (SMILES),Potency [1],Potency [2],Potency [3],Potency [4],outcome [1],outcome [2],outcome [3],outcome [4]
CCOc1ccc(NS(=O)(=O)c2ccc(N)cc2)nn1,inactive,inactive,inactive,inactive,–,–,–,–
CC(C)O,inactive,inactive,inactive,inactive,–,–,–,–
CCCN(CCC)C(=O)C(CCC(=O)O)NC(=O)c1ccccc1 (stereo unspecified),inactive,inactive,inactive,inactive,–,–,–,–
O=S(=O)(c1ccccc1)c1ccc(Cl)cc1,inactive,inactive,inactive,inactive,–,–,–,–
CC(C)(C)c1cc(C=O)cc(C(C)(C)C)c1O,inactive,inactive,inactive,inactive,–,–,–,–
C[C@H]1NCc2cc(-c3ccc4c(=O)c(C(=O)O)cn(C5CC5)c4c3OC(F)F)ccc21,–,–,–,–,inactive,inactive,inactive,inactive
CCCCCCCCC(=O)Cl,inactive,inactive,inactive,inactive,–,–,–,–
CCC1=C(C)CN(C(=O)NCCc2ccc(S(=O)(=O)NC(=O)NC3CCC(C)CC3)cc2)C1=O (stereo unspecified),inactive,inactive,inactive,inactive,–,–,–,–
CC(C)CCCC(C)(C)O,inactive,inactive,inactive,inactive,–,–,–,–
CCOc1ccc(O)cc1,inactive,inactive,inactive,inactive,–,–,–,–
CCCCOCCCC,inactive,inactive,inactive,inactive,–,–,–,–
CCC(C)(Oc1ccc(C2(c3ccc(OC(C)(CC)C(=O)O)cc3)CCCCC2)cc1)C(=O)O (stereo unspecified),inactive,inactive,inactive,inactive,–,–,–,–
N#CCc1ccccc1[N+](=O)[O-],inactive,inactive,inactive,inactive,–,–,–,–
CC(=O)CC(c1ccc([N+](=O)[O-])cc1)c1c(O)c2ccccc2oc1=O (stereo unspecified),inactive,inactive,inactive,inactive,–,–,–,–
CCC(C)C1CCCCC1=O (stereo unspecified),inactive,inactive,inactive,inactive,–,–,–,–
CCCCCC(C)OC(=O)COc1ccc(Cl)c2cccnc12 (stereo unspecified),inactive,inactive,inactive,inactive,–,–,–,–
C=CC(=O)O[C@H]1C[C@@H]2CC[C@@]1(C)C2(C)C,inactive,inactive,inactive,inactive,–,–,–,–
O=C(O)C(O)[C@H](O)[C@@H](O)[C@H](O)[C@H](O)CO (stereo partly specified),inactive,inactive,inactive,inactive,–,–,–,–
CCO[Si](C)(C)OCC,inactive,inactive,inactive,inactive,–,–,–,–
CCCCCCc1ccc(N)cc1,inactive,inactive,inactive,inactive,–,–,–,–
O=C(O)CNC(=O)CNC(=O)CNC(=O)CSC(=O)c1ccccc1,inactive,inactive,inactive,inactive,–,–,–,–
NC(=O)Nc1ccccc1,inactive,inactive,inactive,inactive,–,–,–,–

Structure (SMILES),Potency [1],Potency [2],Potency [3],Potency [4],outcome [1],outcome [2],outcome [3],outcome [4]
CC(C)C(O)C(C)(C)CO (stereo unspecified),inactive,inactive,inactive,inactive,–,–,–,–
CC[C@@H]1C[C@H](N(Cc2cc(C(F)(F)F)cc(C(F)(F)F)c2)C(C)=O)c2cc(C(F)(F)F)ccc2N1C(=O)OC(C)C,inactive,inactive,inactive,inactive,–,–,–,–
C=CCOc1c(Br)cc(Br)cc1Br,inactive,inactive,inactive,inactive,–,–,–,–
CCC1CCCCC1,inactive,inactive,inactive,inactive,–,–,–,–
C=CC(C)(O)CCCC(C)CCCC(C)CCCC(C)C (stereo unspecified),inactive,inactive,inactive,inactive,–,–,–,–
CC1=CP(=O)(c2ccccc2)CC1 (stereo unspecified),inactive,inactive,inactive,inactive,–,–,–,–
FC1(F)C(F)(F)C(F)(F)C2(F)C(F)(C1(F)F)C(F)(F)C(F)(F)C1(F)C(F)(F)C(F)(F)C(F)(F)C(F)(F)C12F (stereo unspecified),inactive,inactive,inactive,inactive,–,–,–,–
CC(C)CCCO,inactive,inactive,inactive,inactive,–,–,–,–
C=C(C)[C@H]1CC=C(C)CC1,inactive,inactive,inactive,inactive,–,–,–,–
Cc1nc(C)nc(N2C[C@@H](C)N(c3ccnc([C@@H](C)O)n3)[C@@H](C)C2)n1,inactive,inactive,inactive,inactive,–,–,–,–
Cc1cc(CC(=O)O)c(C)n1-c1ccc(Cl)cc1,inactive,inactive,inactive,inactive,–,–,–,–
CN(C)CCN1CCN(c2cccc(Cl)c2)C1=O,inactive,inactive,inactive,inactive,–,–,–,–
CCC(O)CO (stereo unspecified),inactive,inactive,inactive,inactive,–,–,–,–
O=C1CCCCCCCCCCCCCCCO1,inactive,inactive,inactive,inactive,–,–,–,–
COc1cc2nc(N(C)CCCNC(=O)C3CCCO3)nc(N)c2cc1OC (stereo unspecified),17.4 µM (active),24.5 µM (active),15.5 µM (active),inactive,–,–,–,–
CCCCC(CC)CNC(=O)CC(C)OC(=O)CCC(=O)O (stereo unspecified),inactive,inactive,inactive,inactive,–,–,–,–
Nc1ccc(F)cc1,inactive,inactive,inactive,inactive,–,–,–,–
OCCC(F)(F)C(F)(F)C(F)(F)C(F)(F)C(F)(F)C(F)(F)C(F)(F)C(F)(F)F,inactive,inactive,inactive,inactive,–,–,–,–
CCC(CO)(CO)COCC(CC)(CO)CO,inactive,inactive,inactive,inactive,–,–,–,–
O=CNc1ccccc1,inactive,inactive,inactive,inactive,–,–,–,–
CCCCCOC(=O)CCCC,inactive,inactive,inactive,inactive,–,–,–,–
CCn1c(=O)c2c(nc(/C=C/c3ccc(OC)c(OC)c3)n2C)n(CC)c1=O,inactive,inactive,inactive,inactive,–,–,–,–
